# Compound activity from PubChem BioAssay.
# Pf Dd2 growth = Plasmodium falciparum Dd2 growth inhibition; AID 1347417; 120,000 compounds, 4.3% hits; P. falciparum Dd2 growth, SYBR Green, 72 h; Potency, µM (doses to about 28.9 µM), inactives show at the highest dose activity, negative = inhibition, hits mostly inhibitors; active = well fitted inhibition curve with a large enough effect;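 also: plate controls were DMSO vehicle for no effect and reference drug for full effect; nearly all actives have a fitted effect of over 65% in size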
#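 Readout: SYBR Green fluorescence, 485 nm excitation, 535 nm emission, after ~16 h lysis at 37C. Before that, Dd2-infected red cells (2.5% hematocrit) grew 72 h with compound, 29 uM top final concentration.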
# Active calls of the source: *; i = inactive; [ ] = dose if it differs, or a comment. Only a selection was taken, and hits are over-represented in it overall. Potency is read from the fitted curve at half-maximal effect.
SMILES,Pf Dd2 growth
CC(=O)N1CCC(N2C[C@@H]3C[C@H]2C(=O)N(Cc2ccccn2)c2ccccc2O3)CC1,-11%[44.1 µM]
O=C(CCSCc1ccccc1)N1C[C@@H](CN2CCOCC2)[C@@H](CO)C1,-12%
CN(Cc1cccnc1)C(=O)C1C2C(=O)N(c3ccc(CCO)cc3)C[C@@]23C=C[C@@H]1O3 (stereo partly drawn),-6%
CCOc1ccccc1CNC(=O)c1cccc2c1CCN2C(=O)CC,10µM*
CCOC(=O)c1sc(NC(=O)C(C)Sc2nc(-c3ccccc3)cc(C(F)(F)F)n2)c(C(=O)OC)c1C (stereo not drawn),0.71µM*
CC(C)c1ccc(NC(=O)c2ccc(CN3C(=O)NC4(CCOCC4)C3=O)cc2)cc1,-21%
COc1cccc(CNC(=O)N2CCCC(Cn3cnc4cccnc43)C2)c1 (stereo not drawn),13%
C#CCN(C)C[C@H]1CN2CC[C@H]1C[C@@H]2CNS(=O)(=O)c1ccc(Cl)cc1,i
O=C1NCCOCCN(S(=O)(=O)c2cccs2)[C@H]2CCC[C@@H]12,20%
O=C1NC2(CCN(C(=O)c3ccc4c(c3)OCO4)C2)Oc2ccccc21 (stereo not drawn),-19%
Cc1nn(-c2ccccn2)c(C)c1[C@@H]1C=C[C@@H](NC(=O)NCc2ccccc2)C1,i
Cc1cccc(NC(=O)CSc2ncc3c(n2)-c2cc(Cl)ccc2N(C)S3(=O)=O)c1C,i
O=C(c1ccco1)N1CCC(Oc2cccc(F)c2)C1 (stereo not drawn),i
Fc1ccc(CN2CCC3(CC(c4cccc(C(F)(F)F)c4)=NO3)C2)cc1 (stereo not drawn),10µM*
C=CCNC(=O)c1cnn2c1CN(C(=O)c1ccccc1)CC2,-7%
CCN1C[C@@H]2C(C(=O)Nc3cccc(Cl)c3)=NO[C@@H]2C1,-7%[44.1 µM]
CCOc1ccc(-c2nc(C3CC(=O)N(c4ccc(Cl)cc4)C3)no2)cc1 (stereo not drawn),22%
CC(=O)NC[C@H]1C[C@@H]2CCN1C[C@@H]2c1cc(-c2ccccc2)nc(C)n1,i
CCCN(CCC)CCNC(=O)CN1C(=O)COc2ccc(S(=O)(=O)N3CCC(C)CC3)cc21,4.5µM*
COc1ccc2[nH]c3c(c2c1)CCNC31CCN(C(=O)c2ccc(C)s2)CC1,-22%
Cc1cccc(NC(=O)N2CCCC(Cn3cnc4cccnc43)C2)c1 (stereo not drawn),-17%
COc1cccc(N2C(=O)NC(=NC3CCCC3)C23CCN([S+](=O)([O-])c2ccccc2)C3)c1 (stereo not drawn),10%
CC(C)(C)C(=O)N1CCC2(CNS(=O)(=O)c3cnccc3O2)C1 (stereo not drawn),11%
COc1cc2c(cc1OCc1ccccc1)NC(=O)C21CCN(Cc2ccncc2)CC1,13µM*
O=C(Cc1c[nH]c2ncc(-c3ccncc3)cc12)NCc1cccnc1,5µM*
SMILES,Pf Dd2 growth
OCCC1CN(c2nc(-c3ccccc3)nc3c2CCC3)CCN1C1CCCC1 (stereo not drawn),10µM*
COc1ccc(CNC(=O)C[C@@H]2c3nc(NC(=O)c4c(F)cccc4F)sc3C[C@@H]3[C@](C)(CO)[C@H](O)CC[C@]32C)cc1,7.9µM*
CC(=O)N1CCCN(S(=O)(=O)c2ccccc2)CCC(=O)NCC1,-12%
CN1CCCN(S(=O)(=O)c2cccc(Cl)c2)c2ccccc21,11µM*
Cc1cccc(C(=O)Nc2c(C(=O)N3CCN(c4ccc(F)cc4)CC3)oc3ccccc23)c1,13µM*
Cc1ccc(C2CCN(C(=O)c3cnn(-c4ccc(C)cc4)c3C3CCN(C(=O)OC(C)(C)C)CC3)C2)cc1 (stereo not drawn),-24%
COc1cccc(CN2CCC3(Cc4ccccc4NC3=O)C2)c1 (stereo not drawn),-4%[44.1 µM]
O=C(Cc1cccc(Cl)c1)NCc1c[nH]c2ncccc12,-19%[44.1 µM]
COc1ccc2[nH]c(C[C@@H]3C[C@@H](C(C)C)[C@H](CNC(=O)C4CCC4)C=C3C)nc2n1,11µM*
O=C(NC1CCN(C(=O)N2CC3CC(C2)[C@H]2CCCC(=O)N2C3)CC1)c1cccnc1 (stereo partly drawn),7%
COc1cc(OC)c(NC(=O)c2ccc3nc(C(C)C)oc3c2)cc1Cl,-12%
COc1ccc(Nc2nnc(-n3nc(C)cc3C)c3ccccc23)cc1,-14%
CN1CCC(Nc2ccc3c(n2)CN(Cc2ccc(F)cc2)C(=O)CO3)CC1,-17%[44.1 µM]
O=C([C@@H]1C[C@H](Oc2cccnc2)CN1C(=O)CCc1c[nH]c2ccccc12)N1CCOCC1,4µM*
CC(C)n1c(C2CCCN(C(=O)c3ccco3)C2)nn(C)c1=O (stereo not drawn),5%
O=C(NCc1ccccc1)c1nnn2c1COC(c1ccc(Cl)cc1)C2 (stereo not drawn),21%
COc1ccc(-c2nc3c(c(=O)[nH]2)CCN(C(=O)c2cc(Cl)ccc2OC)C3)cc1,10µM*
CCc1noc([C@@H]2CC(F)(F)CN2C(=O)C2CCOCC2)n1,11%
COCc1nncn1C1CCN(C(=O)c2ccc(OC)cc2)CC1,i
CNC(=O)c1c(-c2cnn(C)c2NCCc2ccccc2)noc1C,-16%[44.1 µM]
Cc1cnc(CCNC(=O)NCc2ccccc2)n1C1CCC1,-11%
COc1ccc(OC2CCN(C(C)=O)CC2)c(C(=O)NCCc2c(C)n[nH]c2C)c1,-34%
O=C(c1cc2ccccc2[nH]1)N1CCCN(c2cc(-c3ccccc3)[nH]n2)CC1,-12%
O=C1NCc2ccccc2CC12CCN(Cc1ccc(Br)cn1)C2 (stereo not drawn),-17%
COc1ccccc1-c1ncc(CNc2cc(C3CC(O)C3)ncn2)s1 (stereo not drawn),-14%
SMILES,Pf Dd2 growth
O=C(NC1CCCCCCC1)C1CCCN(c2cnn(Cc3ccccc3)c(=O)c2)C1 (stereo not drawn),-40%
Cc1ccc(C(=O)N2CCn3c(nnc3-c3ccccc3)C2)cc1,i
O=C(CCc1cccnc1)N1CCCC(CCc2cccc(F)c2)C1 (stereo not drawn),-17%
O=C(O)CCCC(=O)N1Cc2ccccc2CC2(CCCN(CC3CCCCC3)C2)C1 (stereo not drawn),6%
COc1ccc(Cn2ccc3nc(C)c(C(=O)N4CCN(c5ccc(F)cc5)CC4)cc3c2=O)cc1,-4%
CC(=O)Nc1ccc(CN2CCC3(CC2)CC(c2cccc(C(F)(F)F)c2)=NO3)cc1,10µM*
C=C[C@H]1CN2CC[C@H]1C[C@@H]2CNC(=O)Nc1ccc(C(C)=O)cc1,-31%[44.1 µM]
CC1=C[C@@H](CNC(=O)C2CC2)[C@H](C(C)C)C[C@H]1Cc1nc2ncccc2[nH]1,-6%[44.1 µM]
CC(=O)Nc1ccc(-c2ccc(=O)n3c2[C@@H]2C[C@@H](CN(S(=O)(=O)c4cccs4)C2)C3)cc1,i
CN(C)c1ccc(C(=O)N[C@H]2CO[C@H]3[C@@H]2OC[C@@H]3n2cc(-c3ccccn3)nn2)cc1,i
CCN1C(=O)CCN(S(=O)(=O)CC)CC12CCOCC2,7%
COc1ccc(NC(=O)c2oc3ccc4c(c3c2C)C(=O)CC(C)(C)O4)cc1OC,i
CCCN(CCC)C(=O)CSc1c2c(nc3ccc(Cl)cc13)CCCC2,i
O=C1NC2(CCCN(Cc3ccccn3)C2)COc2ccccc21 (stereo not drawn),0.63µM*
CSc1ccc(CCNC(=O)c2ccc3c(Cl)c4c(nc3c2)CCCC4)cc1,-16%
O=C(c1ccc(F)cc1F)N1CCC2(CC1)N=C(c1ccc(Cl)cc1)NO2,i
O=C(Nc1ccc2oc(-c3cccc4c(Br)cccc34)nc2c1)c1cccc(Cl)c1,i
